Bioassay records deposited in PubChem BioAssay by National Center for Advancing Translational Sciences (NCATS).
D3 ag: D3 dopamine receptor (human) agonism | P35462 | 410,000 compounds, 0.58% hits | D3R DiscoveRx beta-arrestin cells, luminescence, 90 min | AID 652048 | max activation, %; in the data active = max activation above about 30%; note: 0% is about no effect
Target sequence (P35462 whole entry, looked up): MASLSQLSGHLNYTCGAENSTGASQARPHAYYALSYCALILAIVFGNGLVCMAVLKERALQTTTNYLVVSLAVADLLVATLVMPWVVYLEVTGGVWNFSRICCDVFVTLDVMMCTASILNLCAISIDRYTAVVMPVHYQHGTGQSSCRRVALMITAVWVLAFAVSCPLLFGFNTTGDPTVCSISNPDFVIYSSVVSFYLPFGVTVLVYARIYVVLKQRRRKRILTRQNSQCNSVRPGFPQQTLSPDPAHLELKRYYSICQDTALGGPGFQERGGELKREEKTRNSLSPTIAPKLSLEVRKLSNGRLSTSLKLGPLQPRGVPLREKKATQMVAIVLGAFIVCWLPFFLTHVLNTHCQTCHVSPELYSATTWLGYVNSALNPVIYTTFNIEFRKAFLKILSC
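Cells at 1500/well, incubated overnight, then treated with pinned compounds (dopamine as control) for 90 min at 37 degrees C. DiscoveRx reagent added for 30 - 60 minutes at room temperature; luminescence read.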
KB-3-1 cytotox: KB-3-1 parental cell cytotoxicity | 400,000 compounds, 1.4% hits | KB-3-1 viability, CellTiter-Glo ATP luminescence, 72 h | AID 1347075 | Potency, µM (doses to about 46.1 µM), actives largely listed as cytotoxic; note: potency is the fitted concentration of half-maximal effect; % is set by controls: 0 for no effect and ±100 for the full control effect; nearly all actives have a fitted effect of over 60% in size
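Cells are dispensed, compounds pinned in, plates held at 37 °C for 72 h, then CellTiter-Glo is added and luminescence read after 10 minutes. Cell line: parental KB-3-1 in phenol-red-free DMEM, 10% FBS.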
MCF10A rerep: inducers of DNA re-replication in MCF 10A breast cells; MCF 10A DNA re-replication, Hoechst nuclear intensity, 48 h; Potency, µM (series often up to 46.1 µM), for the others: top-dose activity, positive = re-replication, hits mostly activators; 350,000 compounds, 2.9% hits; AID 624296; note: potency is the fitted concentration of half-maximal effect; % of control where 0% means no effect; nearly all actives have a fitted effect of over 50% in size
SW480 rerep: inducers of DNA re-replication in SW480 colon cancer cells. SW480 DNA re-replication, Hoechst DNA content imaging, 48 h. Potency, µM (titrated, usually from 46.1 µM), inactives show at the top dose re-replication activation, hits mostly activators. 340,000 compounds, 1.8% hits; note: potency is the fitted concentration of half-maximal effect; % of control where 0% means no effect; nearly all actives have a fitted effect of over 55% in size
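Per well, 250 cells were exposed to pinned compound for 48 hr. Nuclear DNA was visualised with Hoechst (40 min, 37 C) and total object intensity recorded by fluorescence scanning.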
KB-V1 cytotox: KB-V1 MDR subline cytotoxicity | KB-V1 MDR cells viability, CellTiter-Glo, 72 h | Potency, µM (top dose mostly 46.1 µM), most hits filed as cytotoxic | 400,000 compounds, 3.4% hits | AID 1347076; note: potency is the fitted concentration of half-maximal effect; % is set by controls: 0 for no effect and ±100 for the full control effect; nearly all actives have a fitted effect of over 60% in size
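Cells of the MDR subline KB-V1 are plated, dosed with compound at multiple concentrations, and incubated 72 h at 37 degrees C; CellTiter-Glo is then added and luminescence read after 10 min.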
D3 antag: antagonists of human D3 dopamine receptor; D3R cells, DiscoveRx beta-arrestin luminescence, antagonist mode; hits give low values; 360,000 compounds, 2.5% hits; AID 652054; P35462; max response, negative = inhibition, %; in the data active = max response below about -50%; inconclusive = no clear call, values can overlap the other calls; note: % is set by controls: 0 for no effect and ±100 for the full control effect
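Cells expressing the human receptor were seeded at 1500 cells/well, incubated overnight at 37 degrees C in 5% CO2, then exposed to library compounds with dopamine controls for 90 minutes at 37 degrees C before luminescent detection.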
The depositor's hits bear a star; i = inactive; ? = inconclusive; . = no result shown; [ ] = another dose, or the depositor's remark. Only some compounds are listed: those with a hit (about 8.9% of all), similar ones and a draw of the others. Unless noted, calls come from the whole dose curve; as a rule, active = well fitted curve in the direction sought with a large enough effect; inconclusive = small, poorly fitted or top-dose-only effect, or another doubt; inactive = no such curve, though single readings can be large; an effect the other way counts as inactive or inconclusive.

SMILES	D3 ag	KB-3-1 cytotox	MCF10A rerep	SW480 rerep	KB-V1 cytotox	D3 antag
CCCn1nc(NC(=O)c2ccco2)c2cc3cc(C)ccc3nc21	7	i	0%	18µM*	i	39
Cc1cc2nc(SCC(=O)N(C)C)c3c(c2cc1C)CCCC3	-1	i	1%	-4%	i	-50*
Cc1ccccc1NC(=O)CSc1nnc(COc2ccc(Cl)cc2)o1	0	i	.	.	i	.
Cc1cccc(Nc2nnc(SCC(=O)Nc3cccnc3Cl)s2)c1	2	i	15%	-14%	15µM*	15
CCOC(=O)C(CC)Sc1c(CC)cnc2c1c(=O)n(C)c(=O)n2C (stereo not drawn)	5	i	.	.	i	.
C#C[C@]1(O)CC[C@H]2[C@@H]3CCC4=CCCC[C@@H]4[C@H]3C(=C)C[C@@]21CC	4	.	13µM*	3%	.	.
CCn1c(SC)nnc1-c1sc2cc(Cl)ccc2c1Cl	-2	i	?	1%	?	0
CC(C)(C)c1ccc(OCCC(=O)Nc2cccc(S(=O)(=O)N3CCCCC3)c2)cc1	-6	?	7%	16%	21µM*	10
CCNC(=S)N/N=C/c1cccc(OCc2c(F)cccc2Cl)c1	-3	?	?	1%	21µM*	-20
Cc1ccc(S(=O)(=O)N2CCCCC2)cc1NC(=O)CNC(C)c1ccc(Cl)c(Cl)c1 (stereo not drawn)	-16	15µM*	1%	22%	i	-20
O=C(O)Cc1c[nH]c2ccccc12	-14	i	3%	26%	i	-2
CC(C)[C@H](NC(=O)[C@@H]1Cc2c([nH]c3ccccc23)C2c3ccccc3C(=O)N21)C(=O)N1CCC[C@@H]1C(=O)O (stereo partly drawn)	40*	i	?	?	i	29
Cc1ccc(NC(=O)Nc2nnc(N3CCCCC3)s2)c(C)c1	-4	i	.	.	?	.
Cc1ccc(-c2csc3nc[nH]c(=S)c23)cc1	0	?	?	?	?	-21
CCCCCCCCCCCCCCCC(=O)O[C@@H]1[C@@H](O)[C@@H](O)[C@@H]([C@H](NC(=O)[C@@H]2C[C@@H](CCC)CN2C)[C@H](C)Cl)O[C@@H]1SC	-25	.	.	.	.	.
CCOC(=O)c1cccc(C2=CC(=O)C[C@H](c3ccc(OC)c(OC)c3)C2)c1	52*	i	9%	-18%[9.22 µM]	i	88
COc1ccc(N2C(=O)c3cccc4cccc(c34)C2=O)cc1	7	i	2%	13µM*	i	-2
CCCCc1c(-c2ccccc2OC)ncn1CCc1cccc(Cl)c1	-5	?	.	.	15µM*	20
O=C(NCCN1CCN(c2ccccc2)CC1)Nc1ccc(Cl)cc1	-24	i	14%	-5%	i	-55*
COc1ccc(-c2nc(SCC(=O)NCCc3ccc(OC)c(OC)c3)n[nH]2)cc1	10	.	.	.	.	.
CCOc1ccc(NC(=O)c2oc3ccccc3c2NC(=O)c2ccc(OC)cc2OC)cc1	0	i	.	.	?	.
COc1ccc2nc(NC(=O)C3CCN(S(=O)(=O)c4cccs4)CC3)sc2c1	-2	?	-1%	11%	23µM*	35
CC(NC(=O)c1ccc2c(c1)sc1nc(-c3ccccc3)cn12)C12CC3CC(CC(C3)C1)C2 (stereo not drawn)	13	.	.	.	.	.
CCNc1nc(Oc2ccc(C#N)cc2)cc(C(F)(F)F)n1	1	18µM*	-14%	9%	3.3µM*	-7
CCOc1ccc(CN2CCN(Cc3[nH]c4ccccc4c3C)CC2CCO)cc1 (stereo not drawn)	-13	?	?	23µM*	?	-17
